The target of assay [1] is Regulator of G-protein signaling 16 (Homo sapiens) (UniProt O15492). In words: modulators of RGS–Galpha-o binding, primary screen, biochemical, multiplexed beads, flow cytometry, RGS4/7/8/16/19 (AID 1504).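 Also: fluorescently labeled Galpha-o bound to GDP with aluminium fluoride binding biotinylated RGS beads.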 Particulars: multiplexed bead flow cytometry, measured here: RGS16 interaction, at 10 µM. (In general: In flow cytometry, cells or beads pass a laser one at a time.)
For assay [2], the target named is Regulator of G-protein signaling 19 (Homo sapiens) (UniProt P49795). The description is as above. Particulars: multiplexed bead flow cytometry, measured here: RGS19 interaction, at 10 µM.
Assay [3] has as its target Regulator of G-protein signaling 7 (Homo sapiens) (UniProt P49802). Described as above. The conditions noted are these: multiplexed bead flow cytometry, measured here: RGS7 interaction, at 10 µM.
Assay [4] deals with Regulator of G-protein signaling 8 (Homo sapiens) (UniProt P57771). The description is as above. The conditions noted are these: multiplexed bead flow cytometry, measured here: RGS8 interaction, at 10 µM.
Assay [5] is described as follows: disruption of biotin probe capture by avidin, counter-screen for RGS protein interaction modulators, biochemical, flow cytometry, bead-based (AID 1783).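 Also: median green fluorescence of gated singlet beads compared with DMSO control wells; 0% = DMSO wells and 100% = complete loss of bead fluorescence.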 The conditions noted are these: streptavidin beads, fluorescein-biotin binding; at 10 µM, stronger effect = higher value. (Counterscreens check selectivity or assay interference.)
In assay [6] the target is Guanine nucleotide-binding protein G(o) subunit alpha (Homo sapiens) (UniProt P09471). In words: RGS8-Galphao binding modulators, confirmation, biochemical, multiplexed bead flow cytometry, single concentration (AID 1836; in the data active = binding response below about 72% or above about 130%; inactive = in between;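 also: Galphao activated as GDP AlF4 complex before binding bead RGS8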). The conditions noted are these: bead-based flow cytometry RGS8-Galphao binding, fluorescence; at 10 µM; actives lie on both sides.
Assay [7] has the same target. The experiment in a line: RGS7-Galphao binding modulators, confirmation, biochemical, multiplexed bead flow cytometry, single concentration (AID 1837; in the data active = response below about 75% or above about 130%; inactive = in between;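 also: fluorescent Galphao activated with GDP and aluminum fluoride binding bead-coupled RGS7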). The conditions noted are these: bead-based flow cytometry RGS7-Galphao binding; at 10 µM; actives lie on both sides.
The target in assay [8] is Regulator of G-protein signaling 16 (Homo sapiens) + Guanine nucleotide-binding protein G(o) subunit alpha (Homo sapiens) (UniProt O15492+P09471). The experiment in a line: modulators of RGS16-Galphao protein binding, confirmation, biochemical, single concentration, multiplexed bead flow cytometry (AID 1838; in the data active = response below about 74% or above about 130%; inactive = in between;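 also: Galphao activated as the GDP aluminium fluoride complex binding bead-coupled RGS16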). The conditions noted are these: bead-based flow cytometry, at 10 µM, actives lie on both sides.

Assay [9] deals with Guanine nucleotide-binding protein G(o) subunit alpha (Homo sapiens) (UniProt P09471). The experiment in a line: modulators of RGS4-Galphao protein binding, confirmation, biochemical, single concentration, multiplexed bead flow cytometry (AID 1840; in the data active = binding response below about 74% or above about 130%; inactive = in between). Particulars: at 10 µM, actives lie on both sides.
Assay [10] concerns the target Guanine nucleotide-binding protein G(o) subunit alpha (Homo sapiens) + Regulator of G-protein signaling 19 (Homo sapiens) (UniProt P09471+P49795). The experiment in a line: regulators of RGS19-Galphao binding, confirmation, biochemical, single point, multiplexed bead flow cytometry (AID 1841; in the data active = response below about 50% or above about 160%; inactive = in between;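 also: 100% = no compound control and 0% = blank background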). The conditions noted are these: bead-based flow cytometry RGS19-Galphao binding; at 10 µM; actives lie on both sides.

The other results are listed elsewhere or left out. Activity calls are given as the source filed them.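 The calls were made as follows, unless noted: active = inhibition above 50%; inactive = the rest.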

For orientation: inhibition means the drop in the measured response relative to a control, in per cent.

Sequence of Guanine nucleotide-binding protein G(o) subunit alpha (Homo sapiens) + Regulator of G-protein signaling 19 (Homo sapiens) (P09471 whole entry, looked up): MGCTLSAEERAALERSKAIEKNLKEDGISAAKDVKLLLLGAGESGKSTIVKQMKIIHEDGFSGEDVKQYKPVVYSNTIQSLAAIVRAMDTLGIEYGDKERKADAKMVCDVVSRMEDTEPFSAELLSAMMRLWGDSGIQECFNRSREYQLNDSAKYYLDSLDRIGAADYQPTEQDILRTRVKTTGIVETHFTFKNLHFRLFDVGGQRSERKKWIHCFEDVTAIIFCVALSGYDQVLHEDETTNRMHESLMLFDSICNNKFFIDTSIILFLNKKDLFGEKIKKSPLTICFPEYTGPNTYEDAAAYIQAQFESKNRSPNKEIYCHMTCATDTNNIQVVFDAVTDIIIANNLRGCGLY
Sequence of Guanine nucleotide-binding protein G(o) subunit alpha (Homo sapiens) + Regulator of G-protein signaling 19 (Homo sapiens) (P49795 whole entry, looked up): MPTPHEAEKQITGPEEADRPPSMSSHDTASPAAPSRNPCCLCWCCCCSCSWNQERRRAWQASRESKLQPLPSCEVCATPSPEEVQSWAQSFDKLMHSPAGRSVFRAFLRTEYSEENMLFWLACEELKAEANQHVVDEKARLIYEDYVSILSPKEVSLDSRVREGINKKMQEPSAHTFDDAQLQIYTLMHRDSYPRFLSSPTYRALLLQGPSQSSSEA
Sequence of Guanine nucleotide-binding protein G(o) subunit alpha (Homo sapiens) (P09471 whole entry, looked up): as the sequence (P09471 whole entry, looked up) above
Sequence of Regulator of G-protein signaling 16 (Homo sapiens) + Guanine nucleotide-binding protein G(o) subunit alpha (Homo sapiens) (O15492 whole entry, looked up): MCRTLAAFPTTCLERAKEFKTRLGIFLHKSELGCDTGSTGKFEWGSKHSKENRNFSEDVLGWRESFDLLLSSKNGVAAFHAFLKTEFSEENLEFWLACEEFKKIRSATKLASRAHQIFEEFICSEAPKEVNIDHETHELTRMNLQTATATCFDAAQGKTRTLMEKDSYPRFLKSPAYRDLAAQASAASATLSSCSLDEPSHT
Sequence of Regulator of G-protein signaling 16 (Homo sapiens) + Guanine nucleotide-binding protein G(o) subunit alpha (Homo sapiens) (P09471 whole entry, looked up): as the sequence (P09471 whole entry, looked up) above

For `Cc1cc(C)n(CC(O)CN(c2ccccc2)S(=O)(=O)c2ccc3ccccc3c2)n1` (centres undefined), in [1], the RGS16–Galpha-o binding response was -6.51%. Moreover, the RGS19–Galpha-o binding response in assay [2] was 163%. Besides, the RGS7–Galpha-o binding response in [3] was 1.45%. Further, in assay [4], the RGS8–Galpha-o binding response was 15%. In addition, in assay [5], the inhibition is 1.1% (inactive). The binding response (% of control) in assay [6] is 101% (inactive); in assay [9], 104% (inactive). Further, the response (percent of control binding) was 104% (inactive) in assay [7] and 98.9% (inactive) in [10]. Further, the response (% of control binding) in [8] is 103% (inactive).
Turning to `CN(C)CCN=c1cc(-c2ccccc2)oc2ccc(Cl)cc12`, the RGS16–Galpha-o binding response in assay [1] was 103%. Moreover, in assay [2], the RGS19–Galpha-o binding response was found to be 95.4%. This compound showed an RGS7–Galpha-o binding response in assay [3] of 155%. The RGS8–Galpha-o binding response in assay [4] was found to be 102%. Further, the inhibition in assay [5] was -3.8% (inactive). The binding response (% of control) in [6] and in assay [9] was 107% (inactive) in each case. Further, the figures for the response (percent of control binding) in assay [7] and in assay [10] were 111% (inactive) and 108% (inactive), respectively. In assay [8], the response (% of control binding) is 113% (inactive).
Regarding `Cc1cc2nc(C)n(CCCNC(=O)Nc3ccccc3)c2cc1C`, the RGS16–Galpha-o binding response in assay [1] was 283%. The RGS19–Galpha-o binding response in [2] is 94.8%. Moreover, the RGS7–Galpha-o binding response in assay [3] was 180%. For the same compound, in [4], the RGS8–Galpha-o binding response came to 170%. Also, in [5], the inhibition was -0.5% (inactive). Moreover, the binding response (% of control) was 102% (inactive) in assay [6] and 104% (inactive) in assay [9]. The response (percent of control binding) in assay [7] was 104% (inactive); in assay [10], 97.2% (inactive). In addition, the response (% of control binding) in assay [8] was 103% (inactive).
Take `CC(C)(C)NC(=O)c1cccc(NC(=O)Cc2ccc(Br)cc2)c1`: the RGS16–Galpha-o binding response in [1] was -3.28%. In addition, in [2], the RGS19–Galpha-o binding response worked out at 121%. Besides, the RGS7–Galpha-o binding response in assay [3] came to 76.6%. This compound also gave an RGS8–Galpha-o binding response in assay [4] of 70.2%. In assay [5], the inhibition is 1% (inactive). In addition, the binding response (% of control) in [6] is 103% (inactive); in assay [9] it was 100% (inactive). Also, the figures for the response (percent of control binding) in assay [7] and in assay [10] were 100% (inactive) and 115% (inactive), respectively. The response (% of control binding) in assay [8] was 99.4% (inactive).
For `Cc1ccc(Cn2ccc(NC(=O)c3cc(C(C)C)on3)n2)cc1`, the RGS16–Galpha-o binding response in [1] was 47.2%. Further, the RGS19–Galpha-o binding response in assay [2] was -20%. In addition, the RGS7–Galpha-o binding response in assay [3] stood at 43.9%. The RGS8–Galpha-o binding response in assay [4] worked out at 55.8%.
In the case of `O=C(CSc1ccc2nnc(-c3ccccc3)n2n1)N1CCCc2ccccc21`, in assay [1], the RGS16–Galpha-o binding response was 413%. In addition, in assay [2], the RGS19–Galpha-o binding response is -1120%. The compound further displayed an RGS7–Galpha-o binding response in [3] of 207%. Besides, the RGS8–Galpha-o binding response in assay [4] is 112%. The inhibition in assay [5] was 2% (inactive). Besides, the binding response (% of control) in [6] was 104% (inactive); in assay [9] it was 103% (inactive). Moreover, the response (percent of control binding) was 101% (inactive) in assay [7] and 108% (inactive) in assay [10]. For the same compound, in [8], the response (% of control binding) is 101% (inactive).
With `CCCn1c(C)cc(C(=O)COC(=O)c2c(C)nn(-c3ccccc3)c2C)c1C`, the RGS16–Galpha-o binding response in [1] was -33.9%. In assay [2], the RGS19–Galpha-o binding response came to 99.6%. In [3], the RGS7–Galpha-o binding response came to 81.9%. For the same compound, the RGS8–Galpha-o binding response in assay [4] was 83.8%. Besides, in assay [5], the inhibition is 1.1% (inactive). Besides, the binding response (% of control) in assay [6] is 105% (inactive); in assay [9], 104% (inactive). Also, the response (percent of control binding) in assay [7] is 104% (inactive); in [10] it was 110% (inactive). For the same compound, the response (% of control binding) in assay [8] was 103% (inactive).
Regarding `C=CCn1c(=NC(=O)c2cccs2)sc2cc(NC(C)=O)ccc21`, the RGS16–Galpha-o binding response in assay [1] amounted to 152%. Moreover, the RGS19–Galpha-o binding response in assay [2] was found to be 58.7%. The RGS7–Galpha-o binding response in assay [3] amounted to 152%. Further, the RGS8–Galpha-o binding response in assay [4] amounted to 136%. Moreover, in [5], the inhibition was -1.6% (inactive). For the same compound, the values for the binding response (% of control) in assay [6] and in [9] were 103% (inactive) and 102% (inactive), respectively. Besides, the figures for the response (percent of control binding) in assay [7] and in assay [10] were 107% (inactive) and 109% (inactive), respectively. The response (% of control binding) in assay [8] is 103% (inactive).
On to `Nc1ccc(C(=O)OCC(=O)NC2CCS(=O)(=O)C2)cc1[N+](=O)[O-]` (centres undefined), for which the RGS16–Galpha-o binding response in [1] is -10.3%. Besides, the RGS19–Galpha-o binding response in [2] was found to be 179%. In assay [3], the RGS7–Galpha-o binding response turned out to be 289%. This compound also returned an RGS8–Galpha-o binding response in assay [4] of 6.98%. The inhibition in [5] is -1.4% (inactive). Also, the results for the binding response (% of control) in assay [6] and in assay [9] were 101% (inactive) and 100% (inactive), respectively. Also, the response (percent of control binding) in [7] and in assay [10] was 103% (inactive) throughout. Further, the response (% of control binding) in assay [8] was 99.9% (inactive).
